# Measured values reported in the supplement of paper PMC6607015.
# Where a name gives a salt, the structure may show the parent alone.
# Key:
# Settings in all cases: compound concentration in added solution (µM; 5 µl added to 20 µl cells): 10; 18 h
# A431 [1] = test: LBPA endosome anti-LBPA integrated intensity (sum per cell), Z-score; higher = more LBPA staining
# In short: (§1)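 Per-cell integrated LBPA or filipin intensity, whole-cell or within LBPA endosomes, is expressed as Z-scores normalised in AcuityXpress. HeLa MZ or A431 cells, 3,500 per well in 20 µl, sat on 5 µl of 10 µM compound solution in duplicate 384-well imaging plates for 18 h. They were then fixed in 4% PFA, stained, imaged in four 20× fields per well and segmented using MetaXpress.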
# HeLa MZ [2] = test: as above
# In short: as §1
# A431 [3] = test: whole-cell filipin (free cholesterol) integrated intensity, Z-score; higher = more cholesterol staining
# In short: as §1
# HeLa MZ [4] = test: as above
# In short: as §1
# A431 [5] = test: filipin (cholesterol) integrated intensity within LBPA endosomes, Z-score; higher = more cholesterol in LBPA endosomes
# In short: as §1
# HeLa MZ [6] = test: as above
# In short: as §1
SMILES,LBPA endosome anti-LBPA integrated intensity (z-score) (A431 [1]),LBPA endosome anti-LBPA integrated intensity (z-score) (HeLa MZ [2]),whole-cell filipin (z-score) (A431 [3]),whole-cell filipin (z-score) (HeLa MZ [4]),filipin (z-score) (A431 [5]),filipin (z-score) (HeLa MZ [6])
CC[N+](CC)(CC(=O)Nc1c(C)cccc1C)Cc1ccccc1 [Denatonium benzoate],-0.32,-0.985,-0.241,-0.0671,-0.379,-0.548
CC1=C(/C=C/C(C)=C/C=C/C(C)=C\C(=O)O)C(C)(C)CCC1 [Isotretinoin],-0.383,-0.562,-0.622,-0.961,-0.488,-0.54
COc1cc(Cc2cnc(N)nc2N)cc(OC)c1OC [Trimethoprim],-0.479,-0.434,-0.787,-0.667,-0.515,-0.558
C[C@]12CC[C@H]3C(=CCc4cc(O)ccc43)[C@@H]1CCC2=O [Equilin],-0.185,0.864,-0.0277,0.614,-0.251,0.186
CC(=O)Oc1ccc(C(c2ccc(OC(C)=O)cc2)c2ccccn2)cc1 [Bisacodyl],-0.461,0.379,-0.546,0.375,-0.421,-0.162
O=C1O[C@H]([C@@H](O)CO)C(O)=C1O [Ascorbic acid],-0.608,-0.991,-0.369,0.278,-0.529,-0.527
CC(C)(C)C(=O)OCOC(=O)[C@@H]1N2C(=O)[C@@H](/N=C/N3CCCCCC3)[C@H]2SC1(C)C [Pivmecillinam hydrochloride],-0.535,-0.482,-0.185,-0.0756,-0.424,-0.445
NCCc1ccc(O)c(O)c1 [Dopamine hydrochloride],-0.272,0.0633,0.184,-0.446,-0.377,-0.485
CC(C)(C)C(=O)OCOC(=O)[C@@H]1N2C(=O)[C@@H](NC(=O)[C@H](N)c3ccccc3)[C@H]2SC1(C)C [Pivampicillin],-0.161,0.0846,0.0929,-0.0816,-0.266,-0.41
Nc1ccc(S(=O)(=O)Nc2nccs2)cc1 [Sulfathiazole],-0.403,-0.679,-0.453,0.103,-0.36,-0.308
COc1ccc2[nH]cc(CCNC(C)=O)c2c1 [Melatonin],-0.518,0.193,-0.621,-0.435,-0.528,-0.543
C[C@@H]1NC(=O)NC1=O [Methylhydantoin-5-(L)],-0.307,0.559,-0.263,-0.142,-0.411,-0.338
COC(=O)[C@@H]1[C@H]2C[C@H]3c4[nH]c5ccccc5c4CCN3C[C@@H]2CC[C@@H]1O [Yohimbine hydrochloride],-0.468,-0.264,-0.685,-0.575,-0.434,-0.333
CN(C)[C@@H]1C(O)=C(C(N)=O)C(=O)[C@@]2(O)C(O)=C3C(=O)c4c(O)ccc(Cl)c4[C@@](C)(O)[C@H]3C[C@@H]12 [Chlortetracycline hydrochloride],-0.612,-0.752,-1.07,-1.11,-0.66,-0.819
CS(=O)(=O)c1ccc([C@@H](O)[C@@H](CF)NC(=O)C(Cl)Cl)cc1 [Florfenicol],-0.565,-1.2,-0.505,-0.36,-0.528,-0.651
CNC1(C)C2CCC(C2)C1(C)C (stereo unspecified) [Mecamylamine hydrochloride],-0.608,-1.35,-0.41,-0.324,-0.495,-0.557
CC(C)NCC(O)COc1cccc2[nH]ccc12 (stereo unspecified) [Pindolol],-0.195,-0.563,-0.497,-0.0997,-0.329,-0.129
Cc1ccc(-c2cc(C(F)(F)F)nn2-c2ccc(S(N)(=O)=O)cc2)cc1 [Celecoxib],-0.0813,0.702,0.406,0.113,-0.205,-0.22
CCCCC[C@H](O)/C=C/[C@H]1[C@H](O)CC(=O)[C@@H]1CCCCCCC(=O)O [Alprostadil],-0.322,-0.486,0.113,-0.324,-0.323,-0.34
CC(C)(CO)C(O)C(=O)NCCCO (stereo unspecified) [Panthenol (D)],-0.558,-0.28,-0.953,-0.974,-0.509,-0.649
CN[C@@H]1[C@H](O)[C@H](NC)[C@H]2O[C@@]3(O)C(=O)C[C@@H](C)O[C@H]3O[C@@H]2[C@H]1O [Spectinomycin dihydrochloride],-0.507,-0.585,-0.388,-0.158,-0.451,-0.309
Cc1onc(-c2ccccc2Cl)c1C(=O)N[C@@H]1C(=O)N2[C@@H]1SC(C)(C)[C@@H]2C(=O)O [Cloxacillin sodium salt],-0.451,-0.521,-0.641,-0.277,-0.516,-0.434
CN(C)CCOC(C)(c1ccccc1)c1ccccn1 (stereo unspecified) [Doxylamine succinate],-0.48,0.575,-0.578,-0.502,-0.488,-0.154
CNCC[C@@H](Oc1ccccc1C)c1ccccc1 [Tomoxetine hydrochloride],-0.073,-0.709,0.0322,-0.417,-0.072,-0.0592
CC(C)(C)NCC(O)c1cc(O)cc(O)c1 (stereo unspecified) [Terbutaline hemisulfate],-0.651,-1.35,-0.395,-0.481,-0.593,-0.644
CNC(C)CCC=C(C)C (stereo unspecified) [Isometheptene mucate],-0.484,-0.292,0.117,-0.234,-0.458,-0.578
